Results filed as inconclusive are left out. Active and inactive are the calls of the source. Unless noted, the call rests on the fitted dose curve; in most records, active means well fitted curve in the direction sought with a large enough effect in the repeat runs; inconclusive means weak or mixed curves; inactive means no such curve, though single readings can be large; an effect the other way counts as inactive or inconclusive.

A short description of assay [1]: A CellTox Green Cytotoxicity Assay to monitor cytotoxicity in HepG2 cells - 0 hour (AID 1224882). Further: nearly all actives have a fitted effect of over 35% in size. A digest of the protocol: (§1)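 Measurements at 0, 8, 16, 24, 32 and 40 h of treatment captured CellTox Green fluorescence in HepG2 cells that had been co-plated with reagent and preincubated 5 h at 37 C/5% CO2.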
A short description of assay [2]: A CellTox Green Cytotoxicity Assay to monitor cytotoxicity in HepG2 cells - 32 hour (AID 1224883). Further: nearly all actives have a fitted effect of over 50% in size. Further: potency means the concentration at half of the fitted maximal effect. A digest of the protocol: as §1
Assay [3] in a line: A CellTox Green Cytotoxicity Assay to monitor cytotoxicity in HEK293 cells - 8 hour (AID 1224884). Further: nearly all actives have a fitted effect of over 35% in size. Further: potency means the concentration at half of the fitted maximal effect. A digest of the protocol:
(§2)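 Tox21 screen in HEK293: membrane-impermeant cyanine dye fluoresces on binding dead-cell DNA; compound pinned 5 h post-seeding, plates held at 37 C, signal read repeatedly through 40 h.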

A short description of assay [4]: qHTS RealTime-Glo MT Cell Viability Assay in HepG2 cells - 16 hour (AID 1224885). Further: nearly all actives have a fitted effect of over 50% in size. Further: potency means the concentration at half of the fitted maximal effect. A digest of the protocol: (§3)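 Luminescence read-out: viable HepG2 cells reduce a prosubstrate to a NanoLuc substrate, giving a signal proportional to live cell number. Reads taken at 0, 8, 16, 24, 32 and 40 h of compound exposure at 37 C.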
In general terms: In qHTS, concentration-response curves come from the screen itself.

Assay [5] in a line: qHTS RealTime-Glo MT Cell Viability Assay in HEK293 cells - 8 hour (AID 1224887). Further: nearly all actives have a fitted effect of over 50% in size. Further: potency means the concentration at half of the fitted maximal effect. A digest of the protocol: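 HEK293 + NanoLuc + prosubstrate, 600 cells/well; 5 h, 37 C/5% CO2; compound 23 nL in DMSO by pintool; 37 C; luminescence read at 0, 8, 16, 24, 32 and 40 h time points.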
Assay [6] can be described thus: A CellTox Green Cytotoxicity Assay to monitor cytotoxicity in HEK293 cells - 16 hour (AID 1224888). Further: nearly all actives have a fitted effect of over 35% in size. Further: potency means the concentration at half of the fitted maximal effect. A digest of the protocol: as §2
The nature of assay [7]: qHTS RealTime-Glo MT Cell Viability Assay in HepG2 cells - 0 hour (AID 1224889). Further: nearly all actives have a fitted effect of over 50% in size. A digest of the protocol:
as §3

A short description of assay [8]: qHTS assay to identify small molecule antagonists of the estrogen receptor alpha (ER-alpha) signaling pathway using the BG1 cell line in the presence of 0.1 nM 17-beta-estradiol - cell viability counter screen (AID 1259241). Further: nearly all actives have a fitted effect of over 40% in size. A digest of the protocol: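 Live-cell protease activity (CellTiter-Fluor fluorescence, 30 min) was read in the same wells after VM7Luc4E2 cells had been exposed to compounds with 0.1 nM 17beta-estradiol for 22 hr at 37C.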

The nature of assay [9]: qHTS assay to identify small molecule antagonists of the androgen receptor (AR) signaling pathway using the MDA cell line in the presence of 0.5 nM R1881 - cell viability counter screen (AID 1259242). Further: nearly all actives have a fitted effect of over 45% in size. In outline:
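Concentration-response screen of compounds for toxicity in MDA-kb2 reporter cells: 16 hr at 37C with 0.5 nM R1881, endpoint live-cell protease fluorescence measured in the reporter wells.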

Assay [10] deals with Estrogen receptor (Homo sapiens) (UniProt P03372). Kind of assay: qHTS assay to identify small molecule antagonists of the estrogen receptor alpha (ER-alpha) signaling pathway using the BG1 cell line in the presence of 0.1 nM 17-beta-estradiol (AID 1259244). Further: nearly all actives have a fitted effect of over 50% in size. A digest of the protocol:
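Compounds were tested against 0.1 nM (final) 17beta-estradiol in VM7Luc4E2 cells, which express full-length ER-alpha and an ERE-luciferase reporter; luminescence was recorded following 22 h exposure.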

Assay [11] in a line: qHTS assay to identify small molecule HDAC inhibitors (AID 1259364).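 Further: wild-type HCT-116 cells with endogenous class I/II HDAC activity; top concentration of the series differs between compounds; nearly all actives have a fitted effect of over 45% in size.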 In outline:
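Screening used wild-type human colon HCT-116 cells incubated overnight, dosed with compounds for 2 hours, and assayed with a homogeneous luminogenic HDAC I/II reagent for 30 minutes at room temperature.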

Assay [12] in a line: qHTS assay to identify small molecule HDAC inhibitors - cell viability counter screen (AID 1259365). A digest of the protocol: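 HCT-116 (wild type), 1,500 cells/well, overnight 37C/5% CO2; compound in DMSO 2hr; CellTiter-Glo 30min RT; luminescence read.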
The nature of assay [13]: qHTS assay to identify small molecule agonists of the sonic hedgehog signaling (Shh) pathway - cell viability counter screen (AID 1259366). Further: nearly all actives have a fitted effect of over 50% in size. Further: potency means the concentration at half of the fitted maximal effect. In outline: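 CellTiter-Fluor fluorescence read-out, 1 hr at 37C, added after 23hr compound exposure. Cells: 3T3 Gli1-Luc, an NIH/3T3 clone with stably integrated Gli1-Luc reporter, plated 4hr before compound.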
The nature of assay [14]: qHTS assay to identify small molecule agonists of the sonic hedgehog signaling (Shh) pathway (AID 1259368; calls by dose curve;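 further: NIH/3T3-derived 3T3Gli1-Luc cells carrying a stable Gli1-driven firefly luciferase reporter; series mostly up to about 92 µM; nearly all actives have a fitted effect of over 15% in size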). In outline:
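Hedgehog pathway agonism scored by increased firefly luciferase luminescence in 3T3Gli1-Luc cells treated 24 hr at 37 C; detection used a 30 min room-temperature reagent incubation.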

Assay [15] is described as follows: qHTS assay to identify small molecule antagonists of the sonic hedgehog signaling (Shh) pathway (AID 1259369; calls by dose curve; further: nearly all actives have a fitted effect of over 45% in size; further: potency means the concentration at half of the fitted maximal effect). A digest of the protocol: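 NIH/3T3 stable Gli1-Luc clone, 2,000 cells/well, 4hr settle; cpd + conditioned medium 24hr; Luc reagent 30min RT; luminescence.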
Assay [16] is described as follows: qHTS assay to identify small molecule antagonists of the sonic hedgehog signaling (Shh) pathway - cell viability counter screen (AID 1259367). Further: nearly all actives have a fitted effect of over 55% in size. A digest of the protocol: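 Cytotoxicity was assessed in parallel with Shh reporter activity by measuring live-cell protease fluorescence (CellTiter-Fluor) in NIH/3T3 cells stably carrying Gli1-Luc, treated with compound under conditioned medium stimulation for 23 hr plus 1 hr reagent incubation.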

Assay [17] can be described thus: qHTS RealTime-Glo MT Cell Viability Assay in HEK293 cells - 24 hour (AID 1224886). A digest of the protocol: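 Nonlytic real-time viability readout: viable cells convert prosubstrate to NanoLuc substrate, giving luminescence proportional to live cell number. HEK293, 600 cells/well, compound added after 5 h, continuous culture at 37 C.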
Assay [18] is described as follows: A CellTox Green Cytotoxicity Assay to monitor cytotoxicity in HepG2 cells - 8 hour (AID 1224890). Further: nearly all actives have a fitted effect of over 45% in size. In outline: as §1
In assay [19] the target is Androgen receptor (Homo sapiens) (UniProt P10275). Kind of assay: qHTS assay to identify small molecule antagonists of the androgen receptor (AR) signaling pathway using the MDA cell line in the presence of 0.5 nM R1881 (AID 1259243). Further: nearly all actives have a fitted effect of over 50% in size. A digest of the protocol: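 With R1881 held at 0.5 nM (final), compound effects on MMTV-luciferase expression in MDA-kb2 cells were scored by luminescence after a 16 hr, 37C incubation.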
Androgen receptor (Homo sapiens), sequence (P10275 whole entry, looked up): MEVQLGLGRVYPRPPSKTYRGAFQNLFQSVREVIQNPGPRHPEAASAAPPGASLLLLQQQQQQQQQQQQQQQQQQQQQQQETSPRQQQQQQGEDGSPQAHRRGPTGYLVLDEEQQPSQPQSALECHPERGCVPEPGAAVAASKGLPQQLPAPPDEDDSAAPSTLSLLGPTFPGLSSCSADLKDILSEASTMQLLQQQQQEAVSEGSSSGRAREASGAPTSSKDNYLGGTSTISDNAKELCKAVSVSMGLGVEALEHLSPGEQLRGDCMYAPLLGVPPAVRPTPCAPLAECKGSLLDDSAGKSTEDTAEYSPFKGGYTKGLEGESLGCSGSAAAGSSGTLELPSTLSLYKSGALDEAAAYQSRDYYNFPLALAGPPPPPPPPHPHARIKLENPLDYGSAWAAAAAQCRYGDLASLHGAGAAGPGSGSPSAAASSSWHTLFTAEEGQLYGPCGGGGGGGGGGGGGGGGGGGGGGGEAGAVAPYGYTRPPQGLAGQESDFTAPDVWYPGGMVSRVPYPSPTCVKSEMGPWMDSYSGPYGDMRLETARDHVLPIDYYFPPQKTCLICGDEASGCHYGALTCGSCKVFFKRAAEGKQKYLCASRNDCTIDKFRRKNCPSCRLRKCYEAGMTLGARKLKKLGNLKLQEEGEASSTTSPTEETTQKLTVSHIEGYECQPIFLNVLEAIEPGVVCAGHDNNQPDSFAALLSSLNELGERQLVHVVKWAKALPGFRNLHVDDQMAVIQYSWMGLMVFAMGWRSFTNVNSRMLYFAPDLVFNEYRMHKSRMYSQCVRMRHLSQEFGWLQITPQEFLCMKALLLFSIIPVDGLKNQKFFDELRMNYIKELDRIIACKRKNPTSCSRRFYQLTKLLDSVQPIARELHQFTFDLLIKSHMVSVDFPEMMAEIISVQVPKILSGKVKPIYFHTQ

Estrogen receptor (Homo sapiens), sequence (P03372 whole entry, looked up): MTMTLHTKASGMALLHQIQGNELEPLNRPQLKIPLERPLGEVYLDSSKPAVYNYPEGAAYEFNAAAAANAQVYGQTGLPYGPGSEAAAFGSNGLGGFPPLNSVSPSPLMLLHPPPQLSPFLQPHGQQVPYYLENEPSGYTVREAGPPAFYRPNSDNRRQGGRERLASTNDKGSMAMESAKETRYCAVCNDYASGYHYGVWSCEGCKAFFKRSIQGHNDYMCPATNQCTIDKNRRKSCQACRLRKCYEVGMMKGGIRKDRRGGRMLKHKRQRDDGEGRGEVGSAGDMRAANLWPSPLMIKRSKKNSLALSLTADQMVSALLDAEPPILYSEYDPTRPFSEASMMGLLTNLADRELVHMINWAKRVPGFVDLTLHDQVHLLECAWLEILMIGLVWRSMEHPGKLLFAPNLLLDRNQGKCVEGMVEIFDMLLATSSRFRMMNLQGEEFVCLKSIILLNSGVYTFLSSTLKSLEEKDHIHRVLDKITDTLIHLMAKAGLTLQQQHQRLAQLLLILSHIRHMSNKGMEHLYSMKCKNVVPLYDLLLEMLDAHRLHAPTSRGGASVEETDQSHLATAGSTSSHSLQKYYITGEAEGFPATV

Regarding `CCN(CC)CCCN(c1ccccc1)C1Cc2ccccc2C1`, the Potency result in [1], in assay [3], in assay [4], in assay [5], in assay [6] and in [7] was “inactive” in each case. For the same molecule, the Potency result in assay [8], in assay [9], in [10], in [11], in [12] and in assay [13] was “inactive” in each case. Moreover, in assay [14], the Potency result is “inactive”. For the same molecule, the Potency in assay [2] is 23.9 µM (active); in [15] it was 15 µM (active).

Consider `O=C(c1ccccc1)c1cc(Cl)ccc1O`, for which the Potency result in [1], in [2], in assay [3], in assay [4], in [6] and in assay [7] was “inactive” each time. The Potency entry in assay [9], in assay [10], in assay [11], in [12], in assay [13] and in assay [16] was “inactive” each time. For the same molecule, the Potency entry in assay [14] was “inactive”.

For `CCN(CC)CCOc1ccc(C(O)(Cc2ccc(Cl)cc2)c2ccc(C)cc2)cc1` (stereo not given), the Potency entry in assay [1], in [3], in [8], in assay [10], in assay [11] and in assay [12] was “inactive” each time. The Potency entry in assay [14] was “inactive”. In addition, the Potency in [2] is 15.1 µM (active); in assay [4] it was 23.9 µM (active); in assay [17] it was 19 µM (active); in assay [5], 21.3 µM (active); in assay [15], 5.96 µM (active).

Regarding `C=CC(=O)OCCC#N`, the Potency result in assay [1], in assay [2], in assay [3], in assay [4], in [5] and in [6] was “inactive” throughout. The Potency entry in [7], in assay [18], in assay [8], in assay [9], in assay [19] and in assay [11] was “inactive” each time. The Potency entry in assay [12], in assay [13], in assay [16], in assay [14] and in assay [15] was “inactive” in each case.

As to `CC(CN(C)C)CN1c2ccccc2CCc2ccccc21` (stereo not given), the Potency entry in assay [1], in [3], in [4], in assay [5], in assay [6] and in [7] was “inactive” in each case. The Potency entry in assay [18], in [8], in assay [9], in assay [10], in assay [11] and in assay [12] was “inactive” each time. In addition, the Potency entry in [13], in [16] and in [14] was “inactive” in each case. Besides, the Potency in assay [2] is 23.9 µM (active); in assay [15] it was 2.37 µM (active).

Consider `Nc1cc(Cl)c([N+](=O)[O-])cc1O`, for which the Potency result in [1], in [2], in assay [3], in assay [4], in [6] and in [7] was “inactive” throughout. For the same molecule, the Potency entry in [18], in assay [11], in assay [12] and in assay [14] was “inactive” throughout.

With `Cc1ccc(-n2[nH]c(C)c(N=Nc3cccc(-c4cccc(C(=O)O)c4)c3O)c2=O)cc1C`, the Potency entry in [1], in assay [2], in assay [3], in assay [4], in [5] and in assay [6] was “inactive” in each case. Besides, the Potency entry in [7], in [18], in [19], in [11], in [12] and in [13] was “inactive” throughout. The Potency entry in assay [16], in assay [14] and in assay [15] was “inactive” throughout.

Turning to `CC(C)(C)CC(C)(C)c1ccccc1O`, the Potency entry in assay [1], in assay [4], in assay [7], in assay [8], in assay [9] and in assay [14] was “inactive” in each case. The Potency was 27.7 µM (active) in assay [2]; 39.1 µM (active) in assay [3]; 34.9 µM (active) in assay [5]; 39.1 µM (active) in assay [6]; 54.8 µM (active) in [13].

Values taken from PubChem BioAssay (Tox21).
